Sampled rows, rich in hits. Any-hit rate of the full collection: about 1.3%.
gsp antagonist: qHTS for Antagonists of gsp, the Etiologic Mutation Responsible for Fibrous Dysplasia/McCune-Albright Syndrome: qHTS; gsp-mutant cells, cAMP HTRF, 30 min; Potency, µM (series often up to 76.9 µM), actives largely listed as inhibitors; hit rate 0.4% among 340,000; calls by dose curve; cell line not stated here;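 further: intracellular cAMP measured with PDE inhibitor Ro 20-1724 present during compound exposure; nearly all actives have a fitted effect of over 65% in size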
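HTRF cAMP read-out (cAMP-d2 plus anti-cAMP antibody-K in lysis buffer, 30 min RT). Before lysis, cells are exposed to compounds with […] for 30 min at 37C in DPBS containing Ca/Mg, BSA and Tween 20.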
gsp agonist: qHTS for Agonist of gsp, the Etiologic Mutation Responsible for Fibrous Dysplasia/McCune-Albright Syndrome: qHTS | gsp mutant cells, cAMP HTRF, 30 min | Potency, µM (series often up to 76.9 µM), most hits filed as activators | hit rate 0.13% among 340,000; active means well fitted activation curve with a large enough effect; inconclusive means small, poorly fitted or top-dose-only effect, or another doubt; inactive means no such curve, though single readings can be large or run the other way; cell line not stated here;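 further: phosphodiesterase inhibitor Ro 20-1724 added with compounds to block cAMP breakdown; nearly all actives have a fitted effect of over 60% in size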
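Cells in DMEM/10% FBS with G418 were pretreated with compounds in DMSO plus […] (300 uM stock) for 30 min at 37C. cAMP was measured by HTRF (cAMP-d2 plus anti-cAMP antibody-K) after 30 min at room temperature.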
Akt phos inh: HTS Assay for Inhibitors of Akt Phophorylation: Primary Screen; Neuro2A IGF-stimulated pAkt S473 HTRF, 20 min; hits give low values; hit rate 0.32% among 360,000; activity change, % for hits at 50 µM; AID 651550, 2012; in the data active means activity change below about -80%; inconclusive means mostly about -51% to -80%
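Single-point screen (50 µM final compound) in Neuro2A cells stimulated 20 min with 6 nM IGF at 37 deg C. After lysis, Ser473-phosphorylated Akt read by HTRF (ex 330 nm, em 615/665 nm) as the 665/615 ratio.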
RXFP1 antag: qHTS Assay for Antagonists of the Relaxin Receptor RXFP1; Relaxin receptor 1 (Homo sapiens), Q9HBX9; AID 1259400, 2018; hit rate 0.59% among 350,000; activity change, negative = inhibition, % at 57.5 µM; HEK293-RXFP1, relaxin-stimulated cAMP HTRF, 30 min; hits give low values;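 active means activity change of -60% or lower, but not beyond a set lower limit; inconclusive means change between -60% and -40%, or beyond the set limit; inactive means change above -40%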
Target sequence (Q9HBX9 whole entry, looked up): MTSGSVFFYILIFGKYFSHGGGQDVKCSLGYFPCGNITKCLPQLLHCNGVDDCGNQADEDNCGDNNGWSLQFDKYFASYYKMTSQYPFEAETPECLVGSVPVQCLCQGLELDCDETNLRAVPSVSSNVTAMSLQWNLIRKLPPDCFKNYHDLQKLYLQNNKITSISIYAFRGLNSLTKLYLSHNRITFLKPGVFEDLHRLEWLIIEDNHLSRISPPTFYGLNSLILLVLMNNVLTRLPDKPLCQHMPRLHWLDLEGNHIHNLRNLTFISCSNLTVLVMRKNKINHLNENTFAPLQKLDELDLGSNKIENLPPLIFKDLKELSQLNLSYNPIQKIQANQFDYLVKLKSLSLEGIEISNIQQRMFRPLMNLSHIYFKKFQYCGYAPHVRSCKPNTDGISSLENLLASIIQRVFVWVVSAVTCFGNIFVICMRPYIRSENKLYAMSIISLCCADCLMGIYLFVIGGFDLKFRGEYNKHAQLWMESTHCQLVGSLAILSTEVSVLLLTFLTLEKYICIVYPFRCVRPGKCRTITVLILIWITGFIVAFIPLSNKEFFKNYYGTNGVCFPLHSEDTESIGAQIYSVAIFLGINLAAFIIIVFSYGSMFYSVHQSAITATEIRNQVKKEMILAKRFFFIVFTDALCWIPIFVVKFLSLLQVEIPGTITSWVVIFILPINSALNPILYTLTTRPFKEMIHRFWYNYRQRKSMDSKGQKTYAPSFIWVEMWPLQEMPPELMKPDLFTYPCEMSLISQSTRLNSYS
RXFP1 agonist: qHTS Assay for Agonists of the Relaxin Receptor RXFP1; Relaxin receptor 1 (Homo sapiens), Q9HBX9; HEK293T-RXFP1 cAMP TR-FRET, 30 min; response scale: percent of porcine relaxin response, buffer zero; Potency, µM (highest dose often 57.5 µM), actives largely listed as activators; hit rate 0.3% among 370,000; active means well fitted activation curve with a large enough effect; inconclusive means small, poorly fitted or top-dose-only effect; further: nearly all actives have a fitted effect of over 60% in size
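HEK293 cells stably expressing RXFP1, treated 30 min at 37C with compounds plus PDE4 inhibitor Ro 20174; cAMP measured by HTRF TR-FRET. Normalized to buffer and 29 nM porcine relaxin; EC50 by Hill fit.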
Each line names hits and unclear results; the compound was inactive in the other large screens.

Cc1ccccc1OCCCC(=O)NCc1ccco1	Akt phos inh -101%
COc1cc(CN2CCc3nc(N4CCN(c5ncccn5)CC4)ncc3C2)cc(OC)c1OC	none (no result: gsp antagonist, gsp agonist, Akt phos inh)
CCCC(=O)c1cc(O)c(O)cc1O	none (no result: gsp antagonist, gsp agonist, Akt phos inh, RXFP1 agonist)
C[C@H]1O[C@H](O[C@H]2[C@H](O)[C@@H](O)[C@@H](O[C@H]3[C@H](O)[C@@H](O)[C@H](O)O[C@@H]3CO)O[C@@H]2CO)[C@H](O)[C@@H](O)[C@@H]1N[C@H]1C=C(CO)[C@@H](O)[C@H](O)[C@H]1O	none (no result: gsp antagonist, gsp agonist, Akt phos inh, RXFP1 agonist)
CN1C(=O)CC(N2CCN(C(=O)CN3CCCC3)CC2)C1=O (stereo not given)	none
CC(C)(C)c1ccc(C(=O)CC(Sc2ccc(Cl)cc2)C(=O)O)cc1 (stereo not given)	RXFP1 antag -96
Cc1cc2c(cc1S(=O)(=O)Nc1cccc(Cl)c1C)n(C)c(=O)c(=O)n2C	none (no result: gsp antagonist, gsp agonist, Akt phos inh)
CCCCC/C=C/C/C=C/CCCCCCCC(=O)NC(C)c1ccccc1 (stereo not given)	none (no result: gsp antagonist, gsp agonist, Akt phos inh, RXFP1 agonist)
Cc1cc(SCC(=O)Nc2ccccc2)nc(C)n1	none
O=C(Nc1ccccc1)Nc1cc(OCC(F)(F)F)cc(OCC(F)(F)F)c1	gsp antagonist 32µM, RXFP1 antag -72
Cc1ccc(-c2csc(NC(=O)c3cc([N+](=O)[O-])ccc3N3CCOCC3)n2)cc1	none
O=C1C(=Cc2ccc(Cl)cc2)Cc2ccccc21	none (no result: gsp antagonist, gsp agonist, RXFP1 antag, RXFP1 agonist)
COc1ccc(S(=O)(=O)N(Cc2nc(-c3cccc(C)c3)no2)C2CCCCC2)cc1	none (no result: gsp antagonist, gsp agonist, Akt phos inh)
COc1cccc2[nH]c(C(=O)NCc3ccc4c(c3)CCN4C(=O)c3ccc(F)cc3)cc12	RXFP1 antag -68 (no result: gsp antagonist, gsp agonist, Akt phos inh)
CSc1ccc(CN2CCC(CO)(Cc3ccc(Cl)cc3)CC2)cc1	RXFP1 antag -81
CC1CCCCC1NC(=O)CCn1c(=S)[nH]c2ccccc2c1=O (stereo not given)	none (no result: gsp antagonist, RXFP1 agonist)
Cc1nc2ncnn2c(N2CCCC(C(=O)Nc3ccc4c(c3)CCC4)C2)c1C (stereo not given)	gsp antagonist 39.8µM, gsp agonist inconclusive
CCOC(=O)C1C(=O)Oc2ccc3ccccc3c2C1C1CCOC1=O (stereo not given)	gsp antagonist 50µM (no result: RXFP1 antag)
c1ccc(-c2cn3c(n2)CCC3)cc1	none
O=C(C1=C[C@@H](c2ccc(C(F)(F)F)cc2)C[C@@H](OCCCCO)O1)N1CCCCCCC1	gsp antagonist 11µM (no result: gsp agonist, RXFP1 antag, RXFP1 agonist)
COc1ccc2cc(C(=O)NCc3ccco3)c(=Nc3ccc(C(=O)O)cc3)oc2c1	Akt phos inh -112%
CC(=O)c1ccc(S(=O)(=O)Nc2ccc(-c3ccc(N4CCCCC4)nn3)cc2)cc1	none (no result: gsp antagonist, gsp agonist, Akt phos inh)
Cc1c(/C=N/Nc2nc3ccccc3[nH]2)c2ccccc2n1C	gsp antagonist 39.8µM
COc1ccccc1NC(=O)CCCCCN1C(=O)c2cccc([N+](=O)[O-])c2C1=O	none
CC(C)c1ccc2c(c1)C(N1CCNCC1)Cc1ccc(F)cc1S2 (stereo not given)	RXFP1 antag -72 (no result: RXFP1 agonist)
COc1ccc(CCOC(=O)c2ccc(N)c([N+](=O)[O-])c2)cc1	RXFP1 antag -66
CN(C(=O)c1cncc(Br)c1)c1c(N)n(Cc2ccccc2)c(=O)[nH]c1=O	RXFP1 antag -70
CCN(CC)S(=O)(=O)c1cc([N+](=O)[O-])ccc1NNC(=O)Nc1ccccc1OC	none
COc1ccc(-c2nc(NC(=O)c3ccc(OCC(=O)Nc4ccc(F)cc4)c(OC)c3)sc2C)cc1	gsp agonist inconclusive, RXFP1 agonist 28µM
Nc1ccc(N=Nc2ccccc2O)c(N)c1	none (no result: RXFP1 agonist)
CCN(CC)CCOC(=O)c1ccc(NC(=O)/C=C/c2cccs2)cc1	none
O=C(CN1CCCCC1)Nc1ccccc1	none
CCCn1c2ccccc2c2nnc(SCC(=O)Nc3cccc(C(C)=O)c3)nc21	none (no result: gsp antagonist, gsp agonist, Akt phos inh)
Cc1ccc(C)c(N2CCN(C(=O)C3CCCN(S(=O)(=O)c4c(C)[nH]c(=O)[nH]c4=O)C3)CC2)c1 (stereo not given)	gsp agonist inconclusive
CC(C)CC(=O)NC(=S)Nc1cccc2nsnc12	gsp antagonist inconclusive, RXFP1 antag -70

Assay outcomes from PubChem BioAssay.
